Measurements reported in ChEMBL document CHEMBL4513216, “Probing the Open Global Health Chemical Diversity Library for Multistage-Active Starting Points for Next-Generation Antimalarials” (ACS Infect Dis, 2020).
The campaign covered roughly 69,000 compounds. About 8,600 (12%) showed an effect of 50% or more. Shown is part of a subset that was picked to be rich in strong results.

These molecules were tested on Plasmodium berghei (assay: Screen against P. berghei liver stage (PbLuc), transformed with Luciferase, at 10uM). Conditions: tested at 10 uM.
Format: functional, HepG2

SMILES | INHIBITION
O=C(c1ccncn1)N1CCC[C@]2(C[C@@H](OCC3CC3)CO2)C1 | 42.7%
COCCN1CCCC1Cn1nc(C)cc1C (stereo unspecified) | 32.3%
O=C(C1CCCC1)N1C[C@@H]2CCN(c3cnccn3)C[C@@H]2C1 | 16.1%
CCOCC(=O)N1C[C@@H]2CCN(c3cnccn3)C[C@@H]2C1 | 32.1%
COc1cccc(C(CO)NC(=O)Cc2cccc(C)c2)c1 (stereo unspecified) | 53.4%
c1cncc(-c2nnn3c2COCC(CNCC2CCOCC2)C3)c1 (stereo unspecified) | 41.6%
Cn1ccnc1CN1CCCN(C(=O)c2ccc3cc[nH]c3c2)CC1 | 55.2%
CNc1cc(N2CCCC2CNCc2ccc(C)o2)ncn1 (stereo unspecified) | -0.448%
Cn1c(CN2CCOCC2)nnc1C1CCCN(C(=O)CCC2CC2)C1 (stereo unspecified) | 8.51%
CS(=O)(=O)NC(=O)c1nnn(-c2ccccc2)c1C1CC1 | 8.64%
CC(C)NC(=O)c1csc(NC2CC2)n1 | 13.9%
Cc1cnc(C(=O)N(C)[C@@H]2CCC[C@@H](Oc3ccccc3)[C@@H]2O)cn1 | 17.1%
COCCNC(=O)c1cc(C2CC2)nc2onc(C3CCNC3)c12 (stereo unspecified) | 25.1%
O=S1(=O)CCC(N(Cc2nc3ccccc3o2)Cc2cccs2)C1 (stereo unspecified) | -32.5%
CC(=O)N1CC=C(n2c(=O)[nH]c3ccccc32)CC1 | 21.4%
Cc1nc(CN2CCCC(NCc3nc4ccccc4s3)C2)no1 (stereo unspecified) | 29.2%
Cc1nc(C2CCNC2)nc2c1CCC(=O)N2CC(C)C (stereo unspecified) | 25.65%
c1cc(CN2C[C@@H]3OCCN(CCN4CCCC4)[C@@H]3C2)co1 | 15.7%
Cc1nn(C)c(N(C)C)c1CNCc1cccnc1 | 40.7%
Cc1nc(CN2CCCC(NCc3ccsc3)C2)no1 (stereo unspecified) | 20.1%
Cc1noc(-c2ccc(N(C)Cc3ccncn3)nc2)n1 | 26.4%
Cc1cc(N2CCC3(CCCN(CCO)C3=O)C2)nc2cc(Cl)ccc12 (stereo unspecified) | 16.1%
Cn1cc(NC(=O)c2cc3c(s2)CCCC3)cn1 | -179%

SMILES | INHIBITION
CCc1nnsc1C(=O)NC1CCN(CCOc2ccc(Br)cc2)CC1 | 80%
COC(=O)c1ccc(OCCn2cnc(C#N)n2)cc1 | 7.18%
Cc1[nH]/c(=N\C(=O)c2csc(NC3CC3)n2)sc1C | 77.9%
Cc1cc(N2CCCC(O)(CN(C)C)C2)c2cc3c(cc2n1)OCO3 (stereo unspecified) | 11.6%
CNc1cncc(C2CCCN2C(=O)c2ccc3oc(C)cc3c2)n1 (stereo unspecified) | 6.81%
CSc1ccc(-c2nc(CN3C[C@@H](C)NC[C@@H]3C)c(C)o2)cc1 | 24%
CC(C)CC(=O)N1C[C@@H]2CCN(c3cnccn3)C[C@@H]2C1 | 3.81%
Cc1ccoc1C(=O)NC1CCN(CC(=O)N(C)c2ccccc2)CC1 | 22.3%
Cc1ccc(N2CC[C@H]3[C@@H]2CCC(=O)N3CCN2CCOCC2)nn1 | 18.7%
Cc1sc(Oc2ccccc2Cl)nc1C(=O)O | 18.14%
Cc1ccc(CN2CCC3(CC2)CC(CC(=O)NC(C)C)CO3)s1 (stereo unspecified) | -62.7%
Cc1noc(C)c1C(=O)N1CCCN(C)c2ccc(Cl)cc21 | 19.7%
Cc1n[nH]c(C)c1CCC(=O)NCC1(O)CCN(c2ccccn2)C1 (stereo unspecified) | 3.48%
CN(C)C(CNC(=O)CCNC(=O)OCC(F)(F)F)c1ccsc1 (stereo unspecified) | 61.9%
O=C(c1ccnnc1)N1CC[C@H](OCC2CC2)[C@@H]1Cc1ccncc1 | 66.2%
COCc1ccccc1C(=O)NS(=O)(=O)c1ccc2c(c1)CCC(=O)N2 | 25.5%
NC(=O)c1ccc(N2CCCCC2)c(NC(=O)c2ccc(Br)cc2)c1 | 39.5%
O=C(Nc1ccc(Br)cc1F)c1ccc(N2CCCCC2)nn1 | 10.8%
Cc1nonc1CN1CC[C@@](O)(C2CCC2)[C@H](C)C1 | 21.9%
CCc1ccc(-c2cn3c(C(=O)N[C@H](C(N)=O)[C@@H](C)O)csc3n2)cc1 | -171%
CC(c1ccccc1)N1CCC(NC(=O)CCc2ccsc2)CC1 (stereo unspecified) | 4.22%
Cc1nc(CN2CC3(CCN(c4ncccn4)C3)CC2=O)cs1 (stereo unspecified) | 18.2%
CCOCCCNC(=O)c1cn(CC)nc1C | 11.8%

SMILES | INHIBITION
Cc1n[nH]c(C2CN(C(=O)c3cc4c(s3)CCCC4)CCO2)n1 (stereo unspecified) | -1.14%
OC(COCc1ccccc1)CSc1nnc(C2CC2)n1C1CC1 (stereo unspecified) | 52.8%
Cc1nc(CN2CCCN(CCOc3ccc(C#N)cc3)CC2)no1 | 56.6%
O=C(CCc1ccccc1Br)NS(=O)(=O)c1ccc2c(c1)OCCO2 | 25.6%
CCc1cc2c(N3CCCC(c4cc(C(N)=O)[nH]n4)C3)ncnc2s1 (stereo unspecified) | 55%
O=C(c1ccc[nH]1)N1C[C@H](OCc2ccccn2)[C@H]2COC[C@H]21 | 64.8%
CC(C)n1[nH]c(=O)c2c1NC(=O)CC2c1cccc2cccnc12 (stereo unspecified) | -62.3%
CCC1CN(CC(=O)NC(C)C)CCO1 (stereo unspecified) | -8.22%
CN1CCN(Cc2ccc(-c3ccc(-c4ccn[nH]4)cc3)nc2)CC1 | 54.9%
O=c1[nH]c(NC2CCCC2)nc2nccc(-c3ccco3)c12 | -37.9%
Cc1noc(C2CCCN(C(=O)c3cc(Cl)cn3C)C2)n1 (stereo unspecified) | 46.4%
Cc1noc([C@H]2C[C@@H]3CCN(C(=O)N(C)C)C[C@H]3O2)n1 | 54.6%
Cc1cnc(C(=O)N2CCN(c3ncc4c(n3)CCOC4)CC2)cn1 | 27.4%
COCCC(=O)N1CCC2(CC1)CC(c1ccccc1)CN(C1CC1)C2 (stereo unspecified) | 14%
CS(=O)(=O)N[C@@H]1CCN(Cc2cccnc2)[C@H]1Cc1cccnc1 | 45.1%
CCc1nc(N)nc(N(C)Cc2nncn2CCOC)c1C | 73.5%
CC(C)CNC(=O)c1c(-n2cnnn2)sc2c1CCC2 | 14.2%
FC(F)CNc1cnc(C2CCCN2)cn1 (stereo unspecified) | 5.15%
O=C1CC(c2ccncc2)C2(CCN(C(=O)c3ccnnc3)CC2)N1 (stereo unspecified) | 41.6%
CN(C)c1cc(C2CCCN(C(=O)c3noc4c3CCCC4)C2)ccn1 (stereo unspecified) | 65.7%
CO[C@@]1(C)C[C@@H](O)C12CCN(C(=O)c1ccccc1C(C)=O)CC2 | 40.7%
Cc1cc(NCc2cn(C)nc2-c2cccnc2)n(C)n1 | -17.1%
CC(C)CCC(=O)N1CCN(C(=O)c2ccc3nccn3c2)CC1 | 24.2%

SMILES | INHIBITION
C[C@@H](NC(=O)c1cccnc1)c1onc(-c2ccccc2)c1C(=O)O | 7.5%
CC(C)N1CCO[C@H]2CN(C(=O)Cc3ccsc3)C[C@H]21 | 7.24%
Cn1cc(N2CC[C@@H]3CN(Cc4ccncc4)C[C@H]3C2=O)cn1 | 58.4%
Cc1ccnc(CC(C)N(C)Cc2ccc3c(c2)OCCO3)c1 (stereo unspecified) | 8.11%
CSc1ccsc1C(=O)NS(=O)(=O)c1cccc(C#N)c1 | 16.9%
CN1CCN(Cc2ccccc2CNC(=O)c2ccc(Br)cc2F)CC1 | 30.8%
N[C@@H]1CCCN(C(=O)Cc2c[nH]c3ccccc23)[C@H]1c1ccccc1F | 32.5%
COc1cccc(CN(C)C(=O)c2csc(-c3nnc[nH]3)n2)c1 | 40.9%
Fc1ccc(CN2CCCC3(CCN(Cc4ncc[nH]4)C3)C2)cc1F (stereo unspecified) | 26%
COc1ccc2c(ccn2CCC(=O)NCc2ccc(C(=O)O)cc2)c1 | 7.83%
CC(=O)c1c(F)cccc1N1CCC(CS(N)(=O)=O)CC1 | 30.1%
COc1cccc(C(O)CN2CCN(C(=O)c3ccsc3)CC2)c1 (stereo unspecified) | 53.6%
CCc1csc(C2CCCN(C(=O)c3ccncc3)C2)n1 (stereo unspecified) | 6.1%
CC(C)(C)NC(=O)C1CCCCN1Cc1nccn1CC(F)(F)F (stereo unspecified) | 46.6%
Cc1cc(O)n(-c2ccc3nnc(C)n3n2)n1 | 6.83%
CN(Cc1ccoc1)C(=O)Cn1ncc(N(C)C)cc1=O | 50.5%
CCn1ncc2c1CCCC2NCc1ccc2c(c1)CCO2 (stereo unspecified) | 5.03%
COc1ncc(-c2ccc(NC(C)=O)cc2)c(OC)n1 | 14%
CC(=O)N1CCC(C(=O)NCc2ncc(-c3ccccc3)o2)CC1 | 83.2%
Cc1ccccc1C(=O)NC[C@@H]1CCN(C(=O)c2cscn2)C[C@H]1O | 63.8%
CC1CN(Cc2cc(C#N)ccc2F)CCN1Cc1nccn1C (stereo unspecified) | 22.95%
COCCN1CCC(CNC(=O)Nc2ccc(SC(F)(F)F)cc2)C1 (stereo unspecified) | 66.5%
COc1ccccc1CC(C)CC(=O)N(C)Cc1cc(C)on1 (stereo unspecified) | 14.7%

SMILES | INHIBITION
CC(CCc1ccccc1)N1CCC(C(=O)NCc2ccccc2)CC1 (stereo unspecified) | 46.7%
O=C(c1cc(F)cc(Cl)c1)N1C[C@H]2CC[C@@H](C1)N(Cc1ccccc1)C2 | -31.3%
O=C(O)c1c[nH]c2cc(NS(=O)(=O)c3cccc(F)c3F)ccc12 | -10.1%
O=C(NC1CC1)c1ccn(COc2c(Cl)cccc2Cl)n1 | 43.3%
Cc1cs/c(=N\C(=O)Cn2nc(N3CCC(C)CC3)ccc2=O)[nH]1 | -6.73%
CCN1CCN(c2ncnc3c2CCN(C(=O)C2CC2)C3)CC1 | 61.1%
O[C@@]1(CNCC2(Cn3cccn3)CC2)CCCN2CCCC[C@@H]21 | 1.56%
COc1cc(C)nc(N2CCN(C(=O)c3cccc(C#N)c3)CC2)n1 | 8.64%
CNc1snc(C)c1C(=O)N1CCCC(n2nc(C)cc2C)C1 (stereo unspecified) | 32.8%
CN(Cc1cn2c(n1)CN(Cc1nccs1)CC2)Cc1ccco1 | 43.9%
O=C(c1ccncc1)N1CCCC(c2ncncc2-c2ccncc2)C1 (stereo unspecified) | 12.3%
Cc1nc(CN2CCCC(Nc3ncnc4c3CCC4)C2)no1 (stereo unspecified) | 85.1%
c1cc(CNCC2CNc3ccnn3C2)cc(OC2CCCCC2)n1 (stereo unspecified) | 40.2%
c1ccc(NC[C@@H]2CCC[C@@H]3CN(Cc4cccnc4)C[C@@H]32)nc1 | 32.2%
O=C(CC1CC1)NCc1cn2c(n1)CN(Cc1cccnc1)CC2 | 33.4%
CCc1nccn1CCCNC(=O)c1cnn(-c2ccccc2OC)c1 | -1.45%
CN(Cc1noc(C2CC2)n1)C1CCN(Cc2ccncc2)C1 (stereo unspecified) | 45.8%
CCn1cc(NC(=O)C2CCN(CC(=O)NCC(C)C)CC2)cn1 | 37.4%
O=C(c1cccnc1)N1Cc2ccccc2OCC1Cn1ccnc1 (stereo unspecified) | 24.8%
